Records with an inconclusive call do not appear. Activity calls are given as the source filed them. Calls follow the shape of the dose curve; as a rule, active = well fitted cell-killing curve with a large enough effect; inconclusive = small, poorly fitted or top-dose-only effect, or effect the other way; inactive = no such curve, though single readings can be large or run the other way.
Legend:
[1] = Quantitative High-Throughput drug screen in 47 multiple myeloma cell lines against the NCATS MIPE library collection: FR4_PLB cell viability assay (AID 1918924; also: nearly all actives have a fitted effect of over 35% in size)
How it was run: (§1)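 Steps: seed 500 cells per well; pin-transfer MIPE 4.0 library; incubate 48 h at 37C, 5% CO2, humidified; add CellTiter-Glo, 5 min room temperature; read luminescence.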

[2] = Quantitative High-Throughput drug screen in 47 multiple myeloma cell lines against the NCATS MIPE library collection: Delta47_JCRB cell viability assay (AID 1918925; also: nearly all actives have a fitted effect of over 45% in size)
How it was run: (§2)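 Approved and investigational drugs from MIPE 4.0 were added by pin tool to 500 cells per well. After 48 hours at 37C, ATP-based CellTiter-Glo luminescence indicated remaining viability.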

[3] = Quantitative High-Throughput drug screen in 47 multiple myeloma cell lines against the NCATS MIPE library collection: EJM_DSMZ cell viability assay (AID 1918926; also: nearly all actives have a fitted effect of over 30% in size)
How it was run: as §2

[4] = Quantitative High-Throughput drug screen in 47 multiple myeloma cell lines against the NCATS MIPE library collection: AMO1_DSMZ cell viability assay (AID 1918927; also: nearly all actives have a fitted effect of over 30% in size)
How it was run: as §2

[5] = Quantitative High-Throughput drug screen in 47 multiple myeloma cell lines against the NCATS MIPE library collection: ARP1_JJKsccF8 cell viability assay (AID 1918928; also: nearly all actives have a fitted effect of over 40% in size)
How it was run: (§3)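 Viability screen: myeloma cells (500/well) incubated 48 h at 37 °C, humidified 5% CO2, with pinned library compounds; CellTiter-Glo added, luminescence read; DMSO wells set 100%, medium-only wells 0%.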

[6] = Quantitative High-Throughput drug screen in 47 multiple myeloma cell lines against the NCATS MIPE library collection: ARD_JJKsccE7 cell viability assay (AID 1918929)
How it was run: as §2

[7] = Quantitative High-Throughput drug screen in 47 multiple myeloma cell lines against the NCATS MIPE library collection: Karpas620_DSMZ cell viability assay (AID 1918959); also: nearly all actives have a fitted effect of over 30% in size
How it was run: as §1

[8] = Quantitative High-Throughput drug screen in 47 multiple myeloma cell lines against the NCATS MIPE library collection: KMM1_JCRB cell viability assay (AID 1918960); also: nearly all actives have a fitted effect of over 30% in size
How it was run: as §3

[9] = Quantitative High-Throughput drug screen in 47 multiple myeloma cell lines against the NCATS MIPE library collection: Karpas417_ECACC cell viability assay (AID 1918961); conditions: Karpas417 myeloma viability, CellTiter-Glo ATP luminescence, 48 h; viability (% of DMSO): at 45.8 µM (top of the series)
How it was run: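 CellTiter-Glo luminescence (ATP) after 48 h compound exposure, 37C/5% CO2; 500 cells/well; MIPE 4.0 approved/investigational drugs pinned in; DMSO = 100%, media only = 0% viability.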
Potency is read from the fitted curve at half-maximal effect.

CCCCN1CCC(CNC(=O)c2c3n(c4ccccc24)CCCO3)CC1
active: Potency [1] 11800 nM | Potency [2] 6620 nM | Potency [3] 1480 nM | Potency [4] 13200 nM | Potency [5] 20900 nM | Potency [6] 16600 nM

CN1CCN(c2cc(C(=O)Nc3ccc4c(c3)-c3c(c(C(N)=O)nn3-c3ccc(F)cc3)CC4)c(Cl)cn2)CC1
active: Potency [1] 16600 nM | Potency [2] 935 nM | Potency [3] 833 nM | Potency [4] 7430 nM | Potency [7] 23500 nM | Potency [8] 20900 nM

CC1=C(CO)C(=O)O[C@@H]([C@@H](C)[C@H]2CC[C@H]3[C@@H]4C[C@H]5O[C@]56[C@@H](O)C=CC(=O)[C@]6(C)[C@@H]4CC[C@]23C)C1
active: Potency [1] 372 nM | Potency [2] 148 nM | Potency [3] 235 nM | Potency [5] 166 nM
inactive: Potency [6] | Potency [7] | Potency [8]

C=C1C(=CC=C2CCC[C@]3(C)[C@@H]([C@H](C)C=C[C@H](C)C(C)C)CC[C@@H]23)C[C@@H](O)C[C@@H]1O
active: Potency [1] 5900 nM | Potency [2] 8330 nM | Potency [3] 590 nM | Potency [4] 235 nM | Potency [5] 1660 nM | Potency [6] 332 nM | Potency [7] 1480 nM | Potency [8] 469 nM | Potency [9] 118 nM

COC(=O)C[C@](O)(CCCC(C)(C)O)C(=O)O[C@@H]1C(OC)=C[C@]23CCCN2CCc2cc4c(cc2[C@H]13)OCO4
inactive: Potency [1] | Potency [2] | Potency [3] | Potency [5] | Potency [9]

O=C(C=Cc1cccc(S(=O)(=O)Nc2ccccc2)c1)NO
active: Potency [1] 1520 nM | Potency [2] 1710 nM | Potency [3] 6050 nM | Potency [4] 855 nM | Potency [5] 960 nM | Potency [6] 1080 nM | Potency [7] 2410 nM | Potency [8] 1080 nM | Potency [9] 1080 nM

CC(C)(C)OC(=O)Nc1ccc(-c2cc(C(=O)NCCCCCCC(=O)NO)no2)cc1
active: Potency [1] 1320 nM | Potency [2] 833 nM | Potency [3] 3720 nM | Potency [4] 590 nM | Potency [5] 743 nM | Potency [6] 935 nM | Potency [7] 2350 nM

CC(C)c1ccc(Cn2ccc3c4c(N)nc(NC5CC5)nc4ccc32)cc1
active: Potency [1] 4180 nM | Potency [2] 3320 nM | Potency [3] 14800 nM | Potency [4] 935 nM | Potency [5] 4180 nM | Potency [6] 3320 nM | Potency [7] 1050 nM | Potency [8] 2350 nM | Potency [9] 10500 nM

CCN(CC)CCCCNc1ncc2cc(-c3cc(OC)cc(OC)c3)c(NC(=O)NC(C)(C)C)nc2n1
active: Potency [1] 20900 nM | Potency [2] 9350 nM | Potency [3] 23500 nM | Potency [4] 26400 nM | Potency [5] 23500 nM | Potency [6] 23500 nM | Potency [8] 18700 nM

CCN1CCN(CC(=O)Nc2ccc(-c3cccc4c(=O)cc(N5CCOCC5)oc34)c3sc4ccccc4c23)CC1
active: Potency [1] 1480 nM | Potency [2] 418 nM | Potency [3] 13200 nM | Potency [5] 264 nM | Potency [6] 11.8 nM | Potency [8] 132 nM

C=CC(=O)Nc1cc2c(Nc3ccc(F)c(Cl)c3)ncnc2cc1C#CC(C)(C)N1CCN(C)CC1
active: Potency [1] 3720 nM | Potency [2] 469 nM | Potency [3] 2090 nM | Potency [4] 662 nM | Potency [5] 5900 nM | Potency [6] 1050 nM | Potency [7] 590 nM | Potency [8] 1480 nM | Potency [9] 590 nM

COc1ccc(CC2SC(=O)NC2=O)cc1C(=O)NCc1ccc(C(F)(F)F)cc1 (stereo not drawn)
inactive: Potency [1] | Potency [2] | Potency [3] | Potency [4] | Potency [5]

CCC[C@H](NC(=O)C(C#N)=Cc1cccc(Br)n1)c1ccccc1
active: Potency [1] 2640 nM | Potency [2] 1320 nM | Potency [3] 2960 nM | Potency [5] 4180 nM | Potency [7] 6620 nM | Potency [9] 5900 nM

CC=CC1=C(C(=O)O)N2C(=O)[C@H](NC(=O)[C@H](N)c3ccc(O)cc3)[C@@H]2SC1
inactive: Potency [1] | Potency [2] | Potency [3] | Potency [5] | Potency [9]
active: Potency [4] 8330 nM

Fc1cc(-c2cccc3ncc(-c4cnn(C5CCNCC5)c4)nc23)cc(F)c1CN1CCOCC1
inactive: Potency [8]
active: Potency [1] 18700 nM | Potency [2] 7430 nM | Potency [3] 20900 nM | Potency [4] 8330 nM | Potency [5] 16600 nM | Potency [7] 7430 nM | Potency [9] 418 nM

Cc1nc2cnc3ccc(C#Cc4cccnc4)cc3c2n1-c1ccc(C(C)(C)C#N)cc1
active: Potency [1] 118 nM | Potency [2] 16.6 nM | Potency [3] 1660 nM
inactive: Potency [8]

Cc1ccc(-c2ncn(-c3ccc(Nc4nccc(-c5cccc(N6CCOCC6)c5)n4)cc3)n2)cn1
active: Potency [1] 132 nM | Potency [3] 187 nM | Potency [4] 132 nM | Potency [5] 166 nM | Potency [6] 105 nM | Potency [7] 209 nM | Potency [8] 105 nM | Potency [9] 29.6 nM

CC(C)C[C@H](NC(=O)CNC(=O)c1cc(Cl)ccc1Cl)B(O)O
active: Potency [1] 83.3 nM | Potency [2] 46.9 nM | Potency [4] 46.9 nM | Potency [5] 59 nM | Potency [6] 74.3 nM | Potency [7] 118 nM | Potency [8] 66.2 nM | Potency [9] 41.8 nM

O=C(O)CO.[NH2-].[NH2-].[Pt+2]
inactive: Potency [1] | Potency [3] | Potency [4] | Potency [5] | Potency [7] | Potency [8]

Cn1c2cc(S(C)=O)sc2c2cnn(Cc3cccc(N)c3)c(=O)c21 (stereo not drawn)
inactive: Potency [1] | Potency [3] | Potency [4] | Potency [5] | Potency [6] | Potency [7] | Potency [8] | Potency [9]

O=c1[nH]c(=O)n(C2CCCO2)cc1F (stereo not drawn)
inactive: Potency [1] | Potency [2] | Potency [4] | Potency [5] | Potency [7] | Potency [8]

Nc1ccn([C@@H]2CS[C@H](CO)O2)c(=O)n1
inactive: Potency [1] | Potency [3] | Potency [4] | Potency [5] | Potency [6] | Potency [7] | Potency [8]

CC[C@@H]1C(=O)N(C)c2cnc(Nc3ccc(C(=O)NC4CCN(C)CC4)cc3OC)nc2N1C1CCCC1
active: Potency [1] 23.5 nM | Potency [3] 3720 nM | Potency [4] 83.3 nM | Potency [5] 37.2 nM | Potency [6] 29.6 nM | Potency [9] 1870 nM

COCCn1c2c([n+](Cc3cnccn3)c1C)C(=O)c1ccccc1C2=O
active: Potency [1] 10.5 nM | Potency [3] 7.4 nM | Potency [4] 52.6 nM | Potency [5] 11.8 nM

O=c1[nH]nc(Sc2ncc([N+](=O)[O-])s2)n1-c1ccc2c(c1)OCCO2
active: Potency [1] 7430 nM | Potency [2] 2350 nM | Potency [4] 6620 nM | Potency [5] 2960 nM | Potency [6] 7430 nM | Potency [7] 2640 nM

C=CC(=O)Nc1cc2c(Nc3ccc(F)c(Cl)c3)ncnc2cc1OCCCN1CCOCC1
active: Potency [1] 14800 nM | Potency [2] 2960 nM | Potency [5] 5900 nM

CN(C)CC=CC(=O)Nc1cc2c(Nc3ccc(F)c(Cl)c3)ncnc2cc1O[C@H]1CCOC1
active: Potency [1] 14800 nM | Potency [3] 16600 nM | Potency [4] 935 nM | Potency [5] 18700 nM | Potency [6] 5260 nM | Potency [7] 2640 nM | Potency [8] 3720 nM

Nc1nc(-c2nn(Cc3ccccc3F)c3ncccc23)nc(N)c1N1CCOCC1
inactive: Potency [1] | Potency [3] | Potency [5]
active: Potency [4] 20900 nM | viability (% of DMSO) [9] 86.8%

Cc1[nH]c2ccccc2c1CCNCc1ccc(C=CC(=O)NO)cc1
active: Potency [1] 46.9 nM | Potency [3] 148 nM | Potency [5] 41.8 nM | Potency [8] 52.6 nM

O=C(O)c1ccc2cc(-c3ccc(O)c(C45CC6CC(CC(C6)C4)C5)c3)ccc2c1
active: Potency [1] 23500 nM | Potency [2] 5900 nM | Potency [4] 1320 nM | Potency [5] 5900 nM | Potency [6] 5260 nM | Potency [7] 5260 nM

CN[C@H]1CCc2cc(OC)c(OC)c(OC)c2-c2ccc(OC)c(=O)cc21
inactive: Potency [1] | Potency [7]
active: Potency [2] 1 nM | Potency [5] 1.5 nM | Potency [9] 59 nM

CC(C)(C)c1cnc(CSc2cnc(NC(=O)C3CCNCC3)s2)o1
active: Potency [1] 93.5 nM | Potency [3] 105 nM | Potency [4] 1480 nM | Potency [5] 209 nM | Potency [6] 235 nM | Potency [7] 372 nM | Potency [9] 132 nM

CNC(=O)c1cc(Oc2ccc(NC(=O)Nc3cc(C(C)(C)C)nn3-c3ccc4ncccc4c3)c(F)c2)ccn1
active: Potency [1] 4690 nM | Potency [2] 5900 nM | Potency [4] 7430 nM | Potency [5] 8330 nM | Potency [6] 9350 nM | Potency [7] 23500 nM | Potency [9] 9350 nM

CNC(=O)c1nn(C)c2c1C(C)(C)Cc1cnc(Nc3ccc(N4CCN(C)CC4)cc3)nc1-2
active: Potency [1] 1660 nM | Potency [2] 1050 nM | Potency [4] 1180 nM | Potency [5] 4690 nM | Potency [6] 3320 nM | Potency [7] 4690 nM | Potency [9] 833 nM

COc1cc(C(=O)NS(=O)(=O)c2ccccc2C)ccc1Cc1cn(C)c2ccc(NC(=O)OC3CCCC3)cc12
inactive: Potency [7] | Potency [9]
active: Potency [1] 23500 nM | Potency [2] 14800 nM | Potency [5] 18700 nM

C[C@@H]1CN(CC(=O)Nc2ccc3c(c2)Cc2cccc(-c4cc(=O)cc(N5CCOCC5)o4)c2S3)C[C@H](C)O1
active: Potency [1] 16600 nM | Potency [2] 2640 nM | Potency [4] 5260 nM | Potency [5] 9350 nM | Potency [6] 18700 nM | Potency [8] 10500 nM

CC(=O)SC[C@@H](C)C(=O)N1CCC[C@H]1C(=O)N[C@@H](Cc1ccccc1)C(=O)O
inactive: Potency [1] | Potency [2] | Potency [4] | Potency [5] | Potency [6] | Potency [7] | Potency [8] | Potency [9]

CC(C)=CCCC(C)=CCCC(C)=CCSc1ccccc1C(=O)O
active: Potency [1] 1180 nM | Potency [2] 2350 nM | Potency [4] 4180 nM | Potency [5] 1180 nM | Potency [9] 235 nM
